Laboratory results reported in PubChem BioAssay AID886 (National Center for Advancing Translational Sciences (NCATS), 2007).
In all, about 73,000 compounds went through this assay and about 2,500 (3.4%) were called active. Roughly 7% stayed inconclusive and do not appear here. Only a selection was taken, and actives are over-represented in it overall. A number with no mark means an inactive call. Calls come from the whole dose curve; as a rule, active = well fitted inhibition curve with a large enough effect; inconclusive = small, poorly fitted or top-dose-only effect; inactive = no such curve, though single readings can be large or run the other way.

Molecular target: 3-hydroxyacyl-CoA dehydrogenase type-2 (Homo sapiens) (UniProt Q99714)
Experiment: qHTS Assay for Inhibitors of HADH2 (Hydroxyacyl-Coenzyme A Dehydrogenase, Type II); note: nearly all actives have a fitted effect of over 60% in size
Settings: recombinant HADH2, NADH fluorescence, beta-hydroxybutyryl-CoA; series mostly up to 57.1 µM; activity change, negative = inhibition: at the top concentration
Method in brief: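 Buffer 100 mM Tris-HCl pH 9.0/0.01% Tween-20; HADH2 20 nM; NAD+ 1 mM; beta-hydroxybutyryl-CoA 90 uM (all final). 15 min cpd preincubation, RT.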
% is set by controls: 0 for no effect and ±100 for the full control effect; potency is the fitted concentration of half-maximal effect.

3-hydroxyacyl-CoA dehydrogenase type-2 (Homo sapiens), sequence (Q99714 whole entry, looked up): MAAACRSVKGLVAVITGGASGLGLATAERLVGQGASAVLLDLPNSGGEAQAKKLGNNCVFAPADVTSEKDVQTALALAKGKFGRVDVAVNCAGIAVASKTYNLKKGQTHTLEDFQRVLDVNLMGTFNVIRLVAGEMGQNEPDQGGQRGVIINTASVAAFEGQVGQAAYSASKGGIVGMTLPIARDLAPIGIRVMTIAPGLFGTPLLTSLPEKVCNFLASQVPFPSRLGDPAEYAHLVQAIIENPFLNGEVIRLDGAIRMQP
3-hydroxyacyl-CoA dehydrogenase type-2 (Homo sapiens), sequence (Q99714 whole entry, looked up): as above

SMILES	activity change, negative = inhibition	Potency
Cc1ccc(-n2ncc3c(N4CCN(c5ccc(F)cc5)CC4)ncnc32)c(C)c1	9.76%	–
FC(F)(F)c1cc(-c2ccco2)nc(N2CCOCC2)n1	1.09%	–
Cn1c(C(=O)NCCc2ccsc2)cc2c(=O)n(C)c3ccccc3c21	11.1%	–
O=C(NCc1ccco1)c1nc2ncccn2n1	-6.29%	–
O=C(NCc1ccccn1)c1c(O)c2c([nH]c1=O)CCCC2	7.68%	–
O=C(NCc1ccccn1)c1cc2ccccc2oc1=O	-14.8%	–
O=C(Nc1cccc(F)c1)N1CC2(CCN(C(=O)c3csnn3)CC2)C1	-1.39%	–
CO[C@H]1COC(=O)C/C=C\[C@H](C)COC(=O)[C@@H](OCc2ccccc2)/C=C\[C@@H]1C	8.32% [at 11.4 µM]	–
N#CC1=C(N)Oc2cc(O)ccc2C1C1CCCCC1 (centres undefined)	0.41%	–
O=c1c(-c2ccccc2)coc2c(CN3CCOCC3)c(O)ccc12	-0.694%	–
COc1ccc(N2CCN(C(=O)CSc3ncnc4c3cnn4-c3ccc(OC)cc3)CC2)cc1	-4.24%	–
Cc1nc2cnc(N3CCN(C)CC3)nc2n(CCC#N)c1=O	46.9%	–
CS(=O)(=O)N1CCN(C(=O)c2cc3ccccc3oc2=O)CC1	-7.15%	–
C=C(C)C1CC=C(C)C(O)C1 (centres undefined)	1.28%	–
CC(C)N(CCNC(=O)c1ccc(-n2c(=O)c(=O)[nH]c3ccccc32)cc1)C(C)C	-0.507%	–
Cc1nc2nc(SCC(=O)NCc3ccco3)nn2c(C)c1Cc1ccccc1	-3.96%	–
Oc1ccc(O)c2c(O)cccc12	–	1.26 µM (active)
COc1ccc(OC)c(Nc2nc(-c3ccc(O)c(O)c3)cs2)c1	–	0.126 µM (active)
O=C(O)[C@@H]1[C@@H](C(=O)O)[C@]23C[C@@]2(C(=O)O)[C@]2(C(=O)O)CCC3=C3CCCC312	14.2% [at 11.4 µM]	–
COc1ccc(CNc2ncnc3ccc(-c4cccnc4)cc23)c(OC)c1	-13.9%	–
CC(=O)N1CCC2(CCCN(Cc3ccccc3)C2)CC1	-9.14%	–
CCCN(C/C=C\I)[C@@H]1CCc2cccc(O)c2C1	-1.63%	–

SMILES	activity change, negative = inhibition	Potency
Cc1cc(C(F)(F)F)nn1-c1nc(-c2ccco2)cc(C(F)(F)F)n1	-14.2%	–
C/C=C/C=C/C(=O)O	-5.22%	–
COc1ccc(N)c(OC)c1	-0.0513%	–
CCN(CC)CCCCn1c(-c2ccccc2)nc2c(N3CCOCC3)nc(C)nc21	-22.3%	–
CC(=O)OCCC(C)C	-0.625%	–
COC(=O)[C@@]1(C)C=C[C@@H](Cc2ccccc2)N1C(C)=O	2.32%	–
CS(=O)(=O)N1CCC2(CC1)CN(Cc1ccccc1)C2	3.96%	–
Cc1ccc(-n2ncc3c2ncn2nc(-c4ccco4)nc32)c(C)c1	13.7%	–
O=S(=O)(O)CCN1CCOCC1	0.734%	–
CN(c1ccccc1)c1ccc(/C=c2\s/c(=C(/C#N)C(=O)C(C)(C)C)n(Cc3ccco3)c2=O)cc1	-22.8%	–
CCCCn1c(SCC(=O)NCC2CCCO2)nc2ccc(N3CCOCC3)cc2c1=O (centres undefined)	–	10 µM (active)
CC(C)C[C@@H](CC(=O)N[C@@H](CCC(=O)O)CC(=O)O)NC(=O)[C@@H]1CCCC[C@H]1NC(=O)C[C@@H](NC(=O)C[C@H](Cc1c[nH]c2ccccc12)NC(=O)[C@@H]1CCCC[C@H]1N)C(C)C	-21.2%	–
COc1ccc(C(=O)n2nc(-c3ccc(C)cc3)nc2N)cc1OC	–	31.6 µM (active)
CCCn1c(=NC(C)=O)c(C(=O)OCC)cc2c(=O)n3ccccc3nc21	–	31.6 µM (active)
Cc1nnc(SCc2ccc(C(=O)c3ccc(Cl)cc3)o2)n1-c1ccccc1	-28.1%	–
CCOc1cc(C2C(C(=O)OC)=CN(C3CCCC3)C=C2C(=O)OC)cc(Br)c1O	–	inactive
CC(C)[C@H](CO)Nc1nc(Nc2cc(N)cc(Cl)c2)c2ncn(C(C)C)c2n1	-27.7%	–
CCC[C@@H]1C[C@@]1(CCC)[C@@H](NC(=O)c1ccccc1)c1ccc(C(=O)OC)cc1	-14.7%	–
Cc1ccc(S(=O)(=O)NCc2nc3ccccc3c(=O)n2N)cc1	9.48%	–
Cn1c(C(=O)N2CCC(C(N)=O)CC2)cc2c(=O)n(C)c3ccccc3c21	7.8%	–
CCCC[C@@H]1C[C@H]1C(NC(=O)c1ccco1)c1ccc(C(=O)OC)cc1 (some centres undefined)	-7.3%	–
COC(=O)C1(Cc2ccccc2)C=C2C(=C(C)C(=O)C2C)CN1 (centres undefined)	–	inactive

SMILES	activity change, negative = inhibition	Potency
CCOC(=O)c1sc(=S)n2c1[nH]c(=O)c1ccc(C(=O)OC)cc12	–	1 µM (active)
Cn1c(-c2ccco2)nc2cc3ccccc3cc21	–	31.6 µM (active)
CC1CCCCN1CCCNC(=O)c1ccc(-n2c(=O)c(=O)[nH]c3ccccc32)cc1 (centres undefined)	-2.23%	–
CN(C)CCCCNC(=O)c1ccc(Cc2nc3ccccc3[nH]2)cc1	7.95%	–
COCCn1c(=O)c(C)nc2cnc(N(C)C)nc21	-8.66%	–
O=c1[nH]c(-c2ccccc2)c(-c2ccccc2)[nH]1	–	3.16 µM (active)
CCCc1[nH]nc2c1C(c1ccc(OC)c(Cn3nc(C)c(Br)c3C)c1)C(C#N)=C(N)O2 (centres undefined)	-1.8%	–
COc1ccc(Oc2ncc3nc(-c4ccc(F)cc4)c(=O)n(C)c3n2)cc1	4.58%	–
COC(=O)[C@@]1(Cc2ccc(OC)cc2)[C@H]2c3cc(C(=O)N4CCCC4)n(Cc4ccc(OC(F)(F)F)cc4)c3C[C@H]2CN1C(=O)c1ccccc1	5.27%	–
Cc1csc(NC(=O)NC2(C(F)(F)F)Oc3ccccc3O2)n1	–	2 µM (active)
O=C(O)c1cccc(S(=O)(=O)NCCO)c1	-11.5% [at 11.4 µM]	–
Cc1cccn2c(=O)c3cc(C#N)c(=NC(=O)c4cccnc4)n(CC4CCCO4)c3nc12 (centres undefined)	–	25.1 µM (active)
Oc1c(CN2CCOCC2)ccc(CN2CCOCC2)c1O	–	0.316 µM (active)
Cc1ccc(-c2nn(CC(C)(C)C)c3ncnc(N)c23)cc1	2.11%	–
CCCn1c(-c2ccc(F)cc2)nc2c(NCC3CCCN3CC)nc(C)nc21 (centres undefined)	7.86%	–
COc1ccc(N)c(C)c1	–	inactive
CCOC(=O)c1cc(-c2nnc(-c3cc(OC)c(OC)c(OC)c3)o2)c(C)nc1C	–	5.01 µM (active)
Cc1c(O)c(Br)c(C)c(O)c1Br (tested in a mixture with another compound)	–	0.398 µM (active)
COc1ccc(-c2[nH]nc3c2C(c2ccncc2)C(C#N)=C(N)O3)cc1 (centres undefined)	-18.9%	–
COc1ccc(-n2c(C)nc3c(cnn3-c3ccccc3)c2=O)cc1	-2.25%	–
